High-throughput results (PubChem BioAssay)
Most compounds without a hit are left out; they make up all but 1.1% or so of the library.
Mtb hypoxia rep = reduces hypoxia-regulated biosensor signal in M. tuberculosis | fluorescence inhibition, % (concentration not given with the values) | actives 0.1% (n = 300,000) | M. tuberculosis hypoxia-regulated fluorescent reporter, fluorescence; in the data active means fluorescence inhibition mostly above about 23%, no sharp cut-off; inactive means mostly below about 17%
PriA SSB inh = K. pneumoniae PriA-SSBct interaction inhibition; actives 0.6% (n = 430,000); AlphaScreen SSBct-PriA binding, biotinylated peptide; inhibition, % at 33 µM; in the data active means inhibition mostly above about 37%, no sharp cut-off; inactive means mostly below about 20%;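 further: plate controls were negative control peptide for no effect and reference peptide for full effect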
Sa ugtP lethal = kills S. aureus RN4220 lacking UgtP; actives 0.54% (n = 330,000); growth inhibition, % (no concentration beside the values); S. aureus RN4220 ugtP deletion, OD600 growth, 16 h; AID 1259309; in the data active means growth inhibition above about 68%;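 further: plate controls were untreated wells for no effect and antibiotic for full effect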
RN4220 kill = kills Staphylococcus aureus RN4220 | S. aureus RN4220 growth, OD600, 16 h | inhibition, % (concentration not given with the values) | actives 0.33% (n = 330,000); in the data active means inhibition above about 85%;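 further: plate controls were untreated cells for no effect and reference antibiotic for full effect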
Numbers without * were called inactive; i = inactive; / = no result shown; + = active, no number; ! = not confirmed by another sample.

SMILES	Mtb hypoxia rep	PriA SSB inh	Sa ugtP lethal	RN4220 kill
COc1cccc(S(=O)(=O)NCC(=O)N2CCCCC2)c1	/	-17	/	/
CC(C)Oc1ccccc1C=NNc1ccccc1[N+](=O)[O-]	6	82*	-20	-12
CCOc1ccc(-c2nc(C#N)c(N3CCCC3)o2)cc1	/	21	/	/
O=C(Nc1nc(-c2ccccn2)cs1)C1CC1c1ccccc1Cl (configuration not stated)	/	48	/	/
CCOc1ccc(-n2c(SCc3ccc([N+](=O)[O-])cc3)nnc2-c2ccccc2)cc1	5	35	86*	59
COP(=O)(OC)c1nc(-c2ccc(C)cc2)oc1N1CCCCC1	3	51*	1	2
CCOC(=O)CCSCC(=O)Nc1nc2ccccc2s1	/	-20	/	/
O=C(Nc1cccc(O)c1)c1ccc(Br)cc1	9	7	-1	9
CC(=O)c1ccc(NC(=S)Nc2ccc(Br)c(Cl)c2)cc1	7	-17	100*	100*
CCOc1ccccc1CNS(=O)(=O)c1ccc2[nH]c(=O)sc2c1	/	-8	46	4
Oc1ccccc1C1SC(c2ccccc2O)SC(c2ccccc2O)S1 (configuration not stated)	17	-3	100*	100*
CC(C)(C)c1ccc(-c2nnc3sc(-c4cnccn4)nn23)cc1	/	51*	/	/
CCN1C(=O)c2cccc3c(NC(=O)COc4ccc(Cl)cc4)ccc1c23	/	-10	/	/
Cc1cc(Br)cc(C)c1NC(=O)CSc1cccc2cccnc12	/	59*	/	/
COC(=O)N1CCc2ccccc2C1C(=O)N1CCCc2ccccc21 (configuration not stated)	/	42	/	/
O=C(CSc1nccc(-c2cccs2)n1)Nc1ccc(F)c(Cl)c1	5	4	89*	83
COc1cccc2cc(C(=O)N3CC(=O)Nc4ccccc43)oc12	/	0	/	/
COc1cc2ccccc2cc1C(=O)N(CCN(C)C)c1nc2c(C)cccc2s1	-12	41*!	-20	-12
CCCCNC(=O)c1ccc(-n2ccnc2SCC(=O)NCc2ccc(SC)cc2)cc1	/	7	/	/
O=C(NC(=S)Nc1ccc(N2CCOCC2)cc1)c1ccc2c(c1)OCCO2	/	4	34	1
Cc1ccccc1-c1nc(CSc2nc3c(c(=O)[nH]2)CCC3)c(C)o1	11	94*	8	10
O=C(NCCSc1ncc(-c2ccccc2)[nH]1)C(=O)Nc1ccccc1[N+](=O)[O-]	/	42*	/	/
O=C1C=C(NC(=O)Nc2ccc(Cl)c(Cl)c2)CCC1	6	-9	100*	100*
COc1ccc(-c2cc(OCC(=O)Nc3ccccc3F)c3ccccc3n2)cc1	/	-33	/	/
O=c1c2ccccc2nc(/C=C/c2ccc(O)c(O)c2)n1-c1ccccc1	-3	-5	-20	11
SMILES	Mtb hypoxia rep	PriA SSB inh	Sa ugtP lethal	RN4220 kill
Cc1cccc(C(N)=NOC(=O)c2ccncc2)c1	/	-11	/	/
O=C(CC(C(=O)O)N1CCCCC1)Nc1ccc(NC(=O)CC(C(=O)O)N2CCCCC2)cc1 (configuration not stated)	/	2	/	/
CCOc1cc(C(=O)N(CC(C)C)C2CCS(=O)(=O)C2)cc(OCC)c1OCC (configuration not stated)	/	0	/	/
CC(=CC(=O)c1ccc(Br)cc1)NNC(=O)c1ccc(O)cc1	/	-8	/	/
COc1ccc(S(=O)(=O)N2CCCCC2)cc1C(=O)Nc1ccccn1	/	1	/	/
CCCc1ccc(Oc2cc(N3CCOCC3)nc(-c3ccccc3)n2)cc1	5	-11	89*	-12
CSc1ccccc1NC(=O)C(=O)NCCc1ccoc1	/	14	/	/
COc1ccccc1Oc1coc2c3c(ccc2c1=O)OCN(C1CCS(=O)(=O)C1)C3 (configuration not stated)	/	13	/	/
O=C(CSCc1ccccc1)N(Cc1ccco1)C1CCOCC1	/	5	/	/
CC(=O)c1cccc(Oc2cc(NN3CCCCC3)c([N+](=O)[O-])cc2[N+](=O)[O-])c1	-1	45*	-10	2
CSCCC(NC(=O)c1ccccc1Br)C(=O)NNC(=O)c1ccncc1 (configuration not stated)	27*	0	3	-2
COc1ccc(-c2nc(SCC(=O)Nc3ccc(NC(C)=O)cc3)c3c(=O)n(C)c(=O)n(C)c3n2)cc1OC	/	-16	/	/
CCn1cc(Br)c(C(=O)Nc2ccccc2C(=O)OC)n1	-3	-11	-4	3
Cc1cc(C(=O)NN=Cc2c(CO)cnc(C)c2O)c2ccccc2n1	15	40*	2	0
Cc1ncc(CO)c(C=NNc2ccc(C(F)(F)F)cn2)c1O	/	72*	/	/
O=C(NCC#CCN1CCOCC1)NCc1ccc(Cl)cc1	/	1	/	/
CCN1CCN(c2oc(-c3ccccc3C)nc2S(=O)(=O)c2ccccc2)CC1	7	39*	8	2
COc1ccc(S(=O)(=O)NCC2CCN(C(C)C)CC2)c(C)c1	/	-14	/	/
O=C1CN(CC(=O)N2CCCCC2)c2ccccc2O1	/	11	/	/
CSc1ccccc1C(=O)Nc1nnc(Cc2cccs2)o1	/	45*	/	/
CCCc1ccc(Oc2cn[nH]c2-c2ccc(O)c(C)c2O)cc1	13	30	100*	99*
COc1ccc(-c2nc(-c3ccc4c(c3)OCO4)[nH]c2-c2ccc(OC)cc2)cc1	-4	34	87*	16
CN(C(=O)CSc1nc(-c2ccccc2)cn1N)C(c1ccccc1)c1ccccc1	-1	50*	-13	1
CCOC(=O)C1=CN(Cc2cccc(F)c2)S(=O)(=O)NC1c1ccc2ccccc2c1 (configuration not stated)	0	5	-4	-2
Cc1cc(O)c(C(c2ccc(Br)cc2)c2c(O)cc(C)[nH]c2=O)c(=O)[nH]1	/	5	/	/
SMILES	Mtb hypoxia rep	PriA SSB inh	Sa ugtP lethal	RN4220 kill
COc1ccc(S(=O)(=O)CCC(=O)Nc2nc3c(s2)COc2ccccc2-3)cc1	/	-3	/	/
CCOC(=O)OC(C)OC(=O)[C@@H]1N2C(=O)[C@@H](NC(=O)[C@H](N)c3ccccc3)[C@H]2SC1(C)C (some centres not stated)	/	-12	/	/
CCN(CC)CCC(c1ccc(N(C)C)cc1)c1c(OC)cc(OC)c2c(-c3ccccc3)cc(=O)oc12 (configuration not stated)	-2	87*	-2	-1
CN(C)c1cccc(NC(=O)CCc2ccccc2)c1	/	54*	9	5
CCCOc1c(Br)cc(C=NO)cc1OC	/	-7	86*	-5
Cc1nnc(NCc2ccccc2)c2ccccc12	81*	2	-2	-5
O=C(Nc1ccc2c(c1)OCO2)N1CCn2cccc2[C@H]1c1ccc(F)c(F)c1	/	33*	/	/
COc1ccccc1NC(=O)c1ccc(NC(=O)CN2CCCC2)cc1	11	47*	2	15
Oc1ccc(CN2CCCc3ccccc32)c2cccnc12	/	16	1	-4
Cc1nn(S(=O)(=O)c2ccccc2[N+](=O)[O-])c(C)c1Sc1ccccc1	/	37*	/	/
COc1ccc(NC(=O)CSc2nc3ccccc3n2-c2ccccc2)c([N+](=O)[O-])c1	7	42*	-16	4
O=C(COC(=O)c1ccc([N+](=O)[O-])o1)Nc1ccc(N2CCOCC2)cc1	/	-11	12	8
O=C(COc1ccc(Cl)cc1Cl)Nc1ccc(C(=O)Nc2ccccc2C(=O)O)cc1	22	-2	14	-2
O=C(c1ccsc1)c1ccc(CNC(=O)C2(c3cccs3)CCCC2)s1	/	-2	/	/
CCc1cnc2c(c1Cl)c(=O)n(C)c(=O)n2C	/	-5	/	/
